Measured values: the supplement of paper PMC8728848
The full list was thinned out, with the strongest signals kept by preference.

What was measured:
Assay in all cases: glycan array binding signal (z-score within array); higher = stronger binding
Details in all cases: glycan notation: IUPAC condensed, linker removed
[1] = test system: Neu5Ac(a2-6)Gal(b1-4)GlcNAc(b1-2)Man(a1-3)[Neu5Ac(a2-6)Gal(b1-4)GlcNAc(b1-2)Man(a1-6)]Man(b1-4)GlcNAc(b1-4)GlcNAc
Procedure, shortened: (§1)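 Glycan array data came from 3228 arrays in the Consortium for Functional Glycomics database, and only arrays with an available protein sequence were kept. Glycan names were put into IUPAC-condensed notation, and columns mapping to the same glycan were averaged. The binding signal is a within-array Z-score, averaged across arrays of one protein sequence run at different concentrations or buffers and across linkers. A negative Z-score can be read as non-binding.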

[2] = test system: Neu5Ac(a2-6)Gal(b1-4)GlcNAc(b1-3)Gal(b1-4)GlcNAc
Procedure, shortened: as §1

[3] = test system: Neu5Ac(a2-6)Gal(b1-4)GlcNAc(b1-2)Man(a1-3)[GlcNAc(b1-4)][Neu5Ac(a2-6)Gal(b1-4)GlcNAc(b1-2)Man(a1-6)]Man(b1-4)GlcNAc(b1-4)GlcNAc
Procedure, shortened: as §1

[4] = test system: Neu5Ac(a2-6)Gal(b1-4)GlcNAc(b1-2)Man(a1-3)[Man(a1-6)]Man(b1-4)GlcNAc(b1-4)GlcNAc
Procedure, shortened: as §1

[5] = test system: Neu5Ac(a2-6)Gal(b1-4)GlcNAc(b1-2)Man(a1-3)[Neu5Ac(a2-6)Gal(b1-4)GlcNAc(b1-2)Man(a1-6)]Man(b1-4)GlcNAc(b1-4)[Fuc(a1-6)]GlcNAc
Procedure, shortened: as §1

[6] = test system: Neu5Ac(a2-6)Gal(b1-4)GlcNAc(b1-2)Man(a1-6)[GlcNAc(b1-2)Man(a1-3)]Man(b1-4)GlcNAc(b1-4)GlcNAc
Procedure, shortened: as §1

[7] = test system: Neu5Ac(a2-6)Gal(b1-4)GlcNAc(b1-2)[Neu5Ac(a2-6)Gal(b1-4)GlcNAc(b1-4)]Man(a1-3)[GlcNAc(b1-4)][Neu5Ac(a2-6)Gal(b1-4)GlcNAc(b1-4)Man(a1-6)]Man(b1-4)GlcNAc(b1-4)GlcNAc
Procedure, shortened: as §1

[8] = test system: Neu5Ac(a2-6)Gal(b1-4)GlcNAc(b1-3)Gal(b1-4)GlcNAc(b1-3)Gal(b1-4)GlcNAc(b1-2)Man(a1-3)[Neu5Ac(a2-6)Gal(b1-4)GlcNAc(b1-3)Gal(b1-4)GlcNAc(b1-3)Gal(b1-4)GlcNAc(b1-2)Man(a1-6)]GalNAc
Procedure, shortened: as §1

[9] = test system: Neu5Ac(a2-6)Gal(b1-4)GlcNAc(b1-3)Gal(b1-4)GlcNAc(b1-3)[Neu5Ac(a2-6)Gal(b1-4)GlcNAc(b1-3)Gal(b1-4)GlcNAc(b1-6)]GalNAc
Procedure, shortened: as §1

[10] = test system: Neu5Ac(a2-6)Gal(b1-4)GlcNAc
Procedure, shortened: as §1

[11] = test system: Neu5Ac(a2-6)Gal(b1-4)GlcNAc(b1-2)Man(a1-3)[GlcNAc(b1-2)Man(a1-6)]Man(b1-4)GlcNAc(b1-4)GlcNAc
Procedure, shortened: as §1

[12] = test system: Neu5Ac(a2-6)Gal(b1-4)GlcNAc(b1-2)Man(a1-6)[Man(a1-3)]Man(b1-4)GlcNAc(b1-4)GlcNAc
Procedure, shortened: as §1

[13] = test system: Neu5Ac(a2-6)Gal(b1-4)GlcNAc(b1-2)Man(a1-6)Man(b1-4)GlcNAc(b1-4)GlcNAc
Procedure, shortened: as §1

[14] = test system: Neu5Ac(a2-6)Gal(b1-4)GlcNAc(b1-3)Gal(b1-4)[Fuc(a1-3)]GlcNAc(b1-3)Gal(b1-4)[Fuc(a1-3)]GlcNAc
Procedure, shortened: as §1

[15] = test system: Neu5Ac(a2-6)Gal(b1-4)GlcNAc6S
Procedure, shortened: as §1

Neu5Ac(a2-6)Gal(b1-4)Glc = test system: Neu5Ac(a2-6)Gal(b1-4)Glc
Procedure, shortened: as §1

[16] = test system: Neu5Ac(a2-6)Gal(b1-4)GlcNAc(b1-2)Man(a1-6)[Gal(b1-4)GlcNAc(b1-2)Man(a1-3)]Man(b1-4)GlcNAc(b1-4)GlcNAc
Procedure, shortened: as §1

[17] = test system: Neu5Ac(a2-6)Gal(b1-4)GlcNAc(b1-6)[Gal(b1-3)]GalNAc
Procedure, shortened: as §1

[18] = test system: Neu5Ac(a2-6)Gal(b1-4)GlcNAc(b1-3)Gal(b1-3)GlcNAc
Procedure, shortened: as §1

[19] = test system: Neu5Ac(a2-6)Gal(b1-4)GlcNAc(b1-2)Man(a1-3)[GlcNAc(b1-2)Man(b1-4)GlcNAc(b1-2)Man(a1-6)]Man(b1-4)GlcNAc(b1-4)GlcNAc
Procedure, shortened: as §1

Chain of Aggrecan (Rattus norvegicus), NP_071526 (chain, as listed by the source): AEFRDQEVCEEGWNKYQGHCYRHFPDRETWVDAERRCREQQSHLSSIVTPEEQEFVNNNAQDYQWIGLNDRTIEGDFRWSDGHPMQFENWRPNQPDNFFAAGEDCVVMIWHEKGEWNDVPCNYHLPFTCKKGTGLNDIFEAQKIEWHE
Chain of PILRa (Mus musculus), Q2YSF3 (Q2YSF3 entry or part of it): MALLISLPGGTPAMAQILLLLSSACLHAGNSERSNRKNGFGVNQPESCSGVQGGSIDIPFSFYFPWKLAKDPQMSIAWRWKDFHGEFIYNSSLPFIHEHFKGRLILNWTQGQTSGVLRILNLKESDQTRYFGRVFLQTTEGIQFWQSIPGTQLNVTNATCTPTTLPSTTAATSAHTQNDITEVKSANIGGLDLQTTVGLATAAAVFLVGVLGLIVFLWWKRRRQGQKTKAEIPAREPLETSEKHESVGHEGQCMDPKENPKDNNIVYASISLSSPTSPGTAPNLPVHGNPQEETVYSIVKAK
Chain of C3b (Homo sapiens), P01024 (P01024 23-667): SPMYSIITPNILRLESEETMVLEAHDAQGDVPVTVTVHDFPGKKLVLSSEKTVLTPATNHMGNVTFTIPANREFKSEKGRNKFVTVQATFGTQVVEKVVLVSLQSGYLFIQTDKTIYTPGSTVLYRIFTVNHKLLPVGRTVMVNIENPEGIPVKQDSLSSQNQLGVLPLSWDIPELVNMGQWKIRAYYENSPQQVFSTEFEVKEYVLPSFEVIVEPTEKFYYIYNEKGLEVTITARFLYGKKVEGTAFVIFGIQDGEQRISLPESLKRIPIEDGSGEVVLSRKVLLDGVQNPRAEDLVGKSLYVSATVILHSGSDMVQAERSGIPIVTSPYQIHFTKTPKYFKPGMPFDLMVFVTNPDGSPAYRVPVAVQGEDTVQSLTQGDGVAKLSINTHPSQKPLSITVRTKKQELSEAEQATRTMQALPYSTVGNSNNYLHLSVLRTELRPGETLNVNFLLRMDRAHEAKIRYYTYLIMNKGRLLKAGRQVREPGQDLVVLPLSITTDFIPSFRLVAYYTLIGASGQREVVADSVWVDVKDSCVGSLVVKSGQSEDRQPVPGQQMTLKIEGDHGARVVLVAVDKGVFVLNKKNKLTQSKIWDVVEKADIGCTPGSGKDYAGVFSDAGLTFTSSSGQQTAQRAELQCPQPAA
Chain of CHI3L1 (Homo sapiens), P36222 (P36222 whole entry): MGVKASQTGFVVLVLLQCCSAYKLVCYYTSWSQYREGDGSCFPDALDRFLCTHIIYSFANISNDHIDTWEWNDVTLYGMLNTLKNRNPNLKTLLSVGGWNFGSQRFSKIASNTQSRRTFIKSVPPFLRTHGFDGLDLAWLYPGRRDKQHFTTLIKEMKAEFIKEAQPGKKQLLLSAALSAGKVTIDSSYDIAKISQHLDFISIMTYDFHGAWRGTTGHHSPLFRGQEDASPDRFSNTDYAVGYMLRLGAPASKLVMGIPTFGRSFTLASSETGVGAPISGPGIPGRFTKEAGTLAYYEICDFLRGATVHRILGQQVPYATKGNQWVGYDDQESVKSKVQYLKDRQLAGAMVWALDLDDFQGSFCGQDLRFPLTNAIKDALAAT
Chain of Avaren (Actinomycete K97) (chain, as listed by the source): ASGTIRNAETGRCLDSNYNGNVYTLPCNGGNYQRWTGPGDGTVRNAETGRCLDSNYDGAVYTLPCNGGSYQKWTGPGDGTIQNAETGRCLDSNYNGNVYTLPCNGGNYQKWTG
Chain of Neurocan (Homo sapiens), O14594 (O14594 other isoform, or with tags, fused parts or gaps): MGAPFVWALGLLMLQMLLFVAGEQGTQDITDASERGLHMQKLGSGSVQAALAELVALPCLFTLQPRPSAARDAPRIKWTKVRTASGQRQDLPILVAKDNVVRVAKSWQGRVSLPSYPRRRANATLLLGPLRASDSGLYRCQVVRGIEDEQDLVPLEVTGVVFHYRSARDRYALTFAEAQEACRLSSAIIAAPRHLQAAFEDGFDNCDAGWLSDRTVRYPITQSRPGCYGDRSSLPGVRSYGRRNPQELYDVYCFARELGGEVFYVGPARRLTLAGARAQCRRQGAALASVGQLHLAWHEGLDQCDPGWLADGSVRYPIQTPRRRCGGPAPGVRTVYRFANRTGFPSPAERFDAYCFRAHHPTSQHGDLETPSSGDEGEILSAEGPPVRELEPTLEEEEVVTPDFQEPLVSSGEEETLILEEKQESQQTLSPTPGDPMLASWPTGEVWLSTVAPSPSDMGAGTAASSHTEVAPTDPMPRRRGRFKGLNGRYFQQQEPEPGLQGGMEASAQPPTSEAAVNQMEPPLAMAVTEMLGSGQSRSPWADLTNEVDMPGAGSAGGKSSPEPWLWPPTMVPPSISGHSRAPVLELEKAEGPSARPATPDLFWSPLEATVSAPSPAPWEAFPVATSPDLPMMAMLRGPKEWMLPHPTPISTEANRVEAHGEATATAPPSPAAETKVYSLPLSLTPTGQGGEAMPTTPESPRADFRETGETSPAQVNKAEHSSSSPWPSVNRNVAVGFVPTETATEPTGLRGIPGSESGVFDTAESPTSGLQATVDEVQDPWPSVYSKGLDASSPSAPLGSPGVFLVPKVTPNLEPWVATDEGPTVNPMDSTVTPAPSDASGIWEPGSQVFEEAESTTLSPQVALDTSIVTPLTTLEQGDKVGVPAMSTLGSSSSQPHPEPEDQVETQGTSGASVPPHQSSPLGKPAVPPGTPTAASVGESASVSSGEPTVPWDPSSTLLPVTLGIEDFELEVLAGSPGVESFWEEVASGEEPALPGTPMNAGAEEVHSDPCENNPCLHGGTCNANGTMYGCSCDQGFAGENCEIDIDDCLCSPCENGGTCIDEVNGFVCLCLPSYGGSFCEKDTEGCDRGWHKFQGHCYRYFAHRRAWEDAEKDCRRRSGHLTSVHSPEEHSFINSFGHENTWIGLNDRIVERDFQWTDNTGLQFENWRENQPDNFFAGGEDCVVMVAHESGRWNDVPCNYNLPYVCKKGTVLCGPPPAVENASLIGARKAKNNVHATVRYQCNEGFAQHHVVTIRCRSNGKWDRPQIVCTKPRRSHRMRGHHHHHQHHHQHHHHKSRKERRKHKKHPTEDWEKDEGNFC
Chain of PILRb (Mus musculus), Q2YSF2 (Q2YSF2 entry or part of it): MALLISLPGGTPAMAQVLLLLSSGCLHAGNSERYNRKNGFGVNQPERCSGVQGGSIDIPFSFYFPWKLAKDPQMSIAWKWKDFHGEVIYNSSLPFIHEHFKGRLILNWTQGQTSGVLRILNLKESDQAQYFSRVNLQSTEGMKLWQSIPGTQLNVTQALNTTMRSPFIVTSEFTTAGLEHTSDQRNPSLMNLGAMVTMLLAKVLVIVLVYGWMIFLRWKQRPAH
Chain of SRLC (Mus musculus), Q8VIF6 (Q8VIF6 other isoform, or with tags, fused parts or gaps): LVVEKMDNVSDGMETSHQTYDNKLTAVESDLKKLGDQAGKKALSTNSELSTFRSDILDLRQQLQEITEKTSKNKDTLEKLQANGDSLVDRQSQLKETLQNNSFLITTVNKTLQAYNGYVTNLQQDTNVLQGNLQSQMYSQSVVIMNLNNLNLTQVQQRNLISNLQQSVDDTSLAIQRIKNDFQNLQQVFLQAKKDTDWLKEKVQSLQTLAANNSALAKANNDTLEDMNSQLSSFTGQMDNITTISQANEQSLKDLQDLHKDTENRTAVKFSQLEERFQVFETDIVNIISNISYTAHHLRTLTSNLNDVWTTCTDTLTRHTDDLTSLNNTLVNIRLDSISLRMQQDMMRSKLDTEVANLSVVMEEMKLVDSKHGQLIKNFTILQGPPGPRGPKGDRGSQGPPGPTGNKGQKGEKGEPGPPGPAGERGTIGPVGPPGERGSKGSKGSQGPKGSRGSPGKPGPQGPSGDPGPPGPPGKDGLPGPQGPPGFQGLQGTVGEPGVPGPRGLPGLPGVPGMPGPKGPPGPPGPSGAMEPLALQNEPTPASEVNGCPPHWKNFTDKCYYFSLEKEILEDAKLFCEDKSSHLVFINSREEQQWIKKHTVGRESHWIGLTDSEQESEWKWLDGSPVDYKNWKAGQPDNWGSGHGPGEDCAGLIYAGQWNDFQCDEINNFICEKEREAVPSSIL
Chain of CHT (Homo sapiens) (chain, as listed by the source): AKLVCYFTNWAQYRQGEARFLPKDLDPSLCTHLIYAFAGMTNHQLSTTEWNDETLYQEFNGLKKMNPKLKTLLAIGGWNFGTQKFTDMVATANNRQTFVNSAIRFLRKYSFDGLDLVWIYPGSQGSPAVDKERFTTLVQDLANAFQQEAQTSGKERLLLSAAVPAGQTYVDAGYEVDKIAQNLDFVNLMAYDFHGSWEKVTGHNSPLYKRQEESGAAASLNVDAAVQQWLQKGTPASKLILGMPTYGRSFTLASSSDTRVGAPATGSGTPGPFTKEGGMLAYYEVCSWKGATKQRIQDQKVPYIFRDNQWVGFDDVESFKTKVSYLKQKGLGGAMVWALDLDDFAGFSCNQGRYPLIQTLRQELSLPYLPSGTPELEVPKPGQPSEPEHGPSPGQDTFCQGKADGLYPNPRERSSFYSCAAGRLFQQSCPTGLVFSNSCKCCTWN
Chain of Regenerating Gene IV (Homo sapiens), Q9BYZ8 (Q9BYZ8 whole entry, looked up): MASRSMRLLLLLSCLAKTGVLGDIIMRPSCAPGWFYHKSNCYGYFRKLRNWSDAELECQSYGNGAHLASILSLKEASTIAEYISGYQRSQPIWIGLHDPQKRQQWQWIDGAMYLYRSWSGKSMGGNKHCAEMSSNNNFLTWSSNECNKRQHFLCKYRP

CHT (Homo sapiens)
glycan array binding signal (z-score) ([1]; mutation: D138V, E140I): 0.642

HARE (Homo sapiens), Q8WWQ8
glycan array binding signal (z-score) [2]: -0.057

MpAFP RI GFP (Marinomonas primoryensis)
glycan array binding signal (z-score) [3]: -0.435 | glycan array binding signal (z-score) [4]: 0.118 | glycan array binding signal (z-score) [5]: 2.72 | glycan array binding signal (z-score) [6]: -0.058 | glycan array binding signal (z-score) [7]: 0.092 | glycan array binding signal (z-score) [8]: 3.43 | glycan array binding signal (z-score) [9]: 1.36

Regenerating Gene IV (Homo sapiens), Q9BYZ8
glycan array binding signal (z-score) [10]: -0.335

Aggrecan (Rattus norvegicus), NP_071526
glycan array binding signal (z-score) [11]: -0.152 | glycan array binding signal (z-score) [6]: -0.187 | glycan array binding signal (z-score) [12]: -0.224 | glycan array binding signal (z-score) [2]: -0.113

Siglec-8 (Homo sapiens), Q9NYZ4
glycan array binding signal (z-score) [13]: -0.178 | glycan array binding signal (z-score) ([13]; mutation: R125K): 0.093 | glycan array binding signal (z-score) ([6]; mutation: R125K): -0.193 | glycan array binding signal (z-score) [14]: 0.008 | glycan array binding signal (z-score) ([10]; mutation: R125K): -0.306

C3b (Homo sapiens), P01024
glycan array binding signal (z-score) [1]: 0.001 | glycan array binding signal (z-score) [15]: 0.107 | glycan array binding signal (z-score) (Neu5Ac(a2-6)Gal(b1-4)Glc): -0.687

PILRb (Mus musculus), Q2YSF2
glycan array binding signal (z-score) [6]: -0.407 | glycan array binding signal (z-score) [10]: -0.349

SRLC (Mus musculus), Q8VIF6
glycan array binding signal (z-score) [1]: -0.158

PILRa (Mus musculus), Q2YSF3
glycan array binding signal (z-score) [13]: -0.195 | glycan array binding signal (z-score) [16]: 1.22 | glycan array binding signal (z-score) [15]: 1.51

Avaren (Actinomycete K97)
glycan array binding signal (z-score) [17]: -0.134 | glycan array binding signal (z-score) [15]: -0.14

Neurocan (Homo sapiens), O14594
glycan array binding signal (z-score) [18]: 0.267 | glycan array binding signal (z-score) [14]: -1.44

CHI3L1 (Homo sapiens), P36222
glycan array binding signal (z-score) [19]: -0.028 | glycan array binding signal (z-score) [5]: -0.039 | glycan array binding signal (z-score) [2]: -0.105 | glycan array binding signal (z-score) [15]: -0.139
